This is a sample that favours compounds with a hit; in the whole collection about 1.7% have one here.
PAD4_FP_inh: inhibitors of human PAD4. inhibition, % at 6.36 µM. Q9UM07. recombinant PAD4, RCA probe fluorescence polarization. 330,000 compounds, 0.41% hits;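 active = percent inhibition above a cutoff equal to the mean of all tested compounds plus 3 SD, cut at about 15% in these data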;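 note: 0% = PAD4 with RCA probe and DMSO and 100% = probe without PAD4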
LYPLA1_counter: counter-screen for PME1 inhibitors: inhibitors of human LYPLA1 | recombinant LYPLA1, FP-Rh probe fluorescence polarization | 320,000 compounds, 0.16% hits | inhibition, % at 5.9 µM;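 active = inhibition above the mean of all tested compounds plus 3 SD, set per campaign, cut at about 14% in these data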;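 note: inhibitors block serine hydrolase probe labeling of LYPLA1 so polarization falls; 0% = enzyme with DMSO and 100% = wells lacking LYPLA1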
LYPLA2_counter: LYPLA2 (human) inhibition in PME1 counter-screen; inhibition, % at 5.9 µM; AID 2177; 320,000 compounds, 0.38% hits; recombinant LYPLA2, FP-Rh probe fluorescence polarization;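 active = inhibition above the screen-wide mean plus 3 SD, limit set per campaign, cut at about 26% in these data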;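 note: 0% = LYPLA2 with DMSO and 100% = wells lacking LYPLA2 enzyme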
PME-1_primary: PME-1 (human) inhibition; recombinant PME-1, FP-Rh probe fluorescence polarization; AID 2130; 320,000 compounds, 0.53% hits; inhibition, % at 5.9 µM;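 active = inhibition above the campaign mean of all compounds plus 3 SD, cut at about 26% in these data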;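 note: competitive labeling of PME-1 active site by serine hydrolase directed probe; 0% = PME-1 with DMSO and 100% = wells lacking PME-1 enzyme; inhibitors block probe labeling so polarization falls and inhibition rises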
Target sequence (Q9Y570 whole entry, looked up): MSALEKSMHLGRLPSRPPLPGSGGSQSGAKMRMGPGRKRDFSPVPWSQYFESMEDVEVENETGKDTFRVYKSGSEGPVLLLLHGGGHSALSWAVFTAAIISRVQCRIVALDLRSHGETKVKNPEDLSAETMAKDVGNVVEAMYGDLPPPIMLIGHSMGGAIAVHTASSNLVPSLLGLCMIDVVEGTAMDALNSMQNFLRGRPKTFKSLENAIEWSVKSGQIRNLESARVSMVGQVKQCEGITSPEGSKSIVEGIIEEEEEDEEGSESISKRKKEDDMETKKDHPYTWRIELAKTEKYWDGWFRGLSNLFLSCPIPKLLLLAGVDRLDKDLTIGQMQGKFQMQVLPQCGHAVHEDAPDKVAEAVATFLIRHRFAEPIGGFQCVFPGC
Fam108B_inh: counter-screen for RBBP9 inhibitors: inhibitors of mouse Fam108B; recombinant Fam108B, FP-Rh probe fluorescence polarization; inhibition, % at 9.51 µM; 300,000 compounds, 0.33% hits; AID 1947;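 active = inhibition above the screen mean inhibition plus 3 SD, computed separately per campaign, cut at about 18% in these data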;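 note: inhibitors lower polarization as less probe binds the enzyme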
GSTO1_inh: blocks human GSTO1 in RBBP9 counter-screen; inhibition, % at 5.96 µM; 300,000 compounds, 1.1% hits; P78417; recombinant GSTO1, activity-based probe fluorescence polarization; AID 1974;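 active = inhibition above the campaign mean inhibition plus 3 SD, cut at about 35% in these data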;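 note: 0% = GSTO1-1 with DMSO and 100% = wells lacking GSTO1-1 enzyme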
PAD4_confirm: confirmation of human PAD4 inhibitors; shares compounds with PAD4_FP_inh; recombinant PAD4, RCA probe fluorescence polarization; inhibition, % at 6.36 µM; 1,200 compounds, 28% hits;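 active = mean inhibition across replicates above the hit cutoff set by the earlier primary screen, cut at about 15% in these data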;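 note: inhibitors block active-site labeling by the probe so polarization falls; 0% = PAD4 with probe and DMSO and 100% = probe without PAD4 enzyme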
Starred values were filed as active, the others as inactive; nt = not tested or not shown.

SMILES PAD4_FP_inh LYPLA1_counter LYPLA2_counter PME-1_primary Fam108B_inh GSTO1_inh PAD4_confirm
Cc1cccc(OP(N)(=O)Oc2cccc(C)c2)c1 0 1 4 8 1 -4 nt
C=CCn1c(O)c(C=Nc2ccc(N(CC)CC)cc2)c(=O)[nH]c1=O 28* 4 7 4 -3 28 5
CCCCn1c(O)c(C(C)=NCCCn2ccnc2)c(=O)[nH]c1=O 27* -4 1 0 3 9 16*
Cc1ccc(-c2nc3ccc(C)cn3c2CC(=O)N(C)C)cc1 17* 0 0 -5 3 8 10
COc1cc2c(c(OC)c1OC)-c1ccc(O)cc1[C@@H](NC(C)=O)CC2 -3 -4 -7 5 0 8 nt

Screening data (PubChem BioAssay)
